Inconclusive results are not listed. A call without a number means that no potency is given here. Activity calls are given as the source filed them. Calls come from the whole dose curve; as a rule, active = well fitted activation curve with a large enough effect; inconclusive = small, poorly fitted or top-dose-only effect; inactive = no such curve, though single readings can be large or run the other way.

A short description of this assay: qHTS assay for re-activators of p53 using a Luc reporter: Hit Validation with no p53 Expressed. The note with it: p53-null cells, luciferase reporter counter-screen; series mostly up to 46.1 µM. The gist of the method:
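Without p53 expression, cells (1000/well, Opti-MEM + 10% FBS) were exposed 24 h at 37 deg C to compounds in a 1:5 series from 10 mM stock (top 46.1 µM in well). Luminescent signal read 10 min after Amplite addition; actives flag unspecific activation.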
(Quantitative high-throughput screening tests each substance at several concentrations.)
Take `Clc1ccc(C2=NNC(=NCC3CCCO3)SC2)cc1` (stereo not given): the Potency entry was “inactive”. Under `O=C(N/N=C/c1cccs1)c1n[nH]c2c1CCC2` stands “inactive”; under `O=C(NCCC1=CCCCC1)c1ccc([N+](=O)[O-])cc1`, “inactive”. Turning to `Cc1ccc(NC(=S)NCC2CCCO2)c(OC(F)F)c1` (stereo not given), the Potency result was “inactive”.

Regarding `O=C(NNc1c2ccccc2nc2ccccc12)c1ccc(O)cc1`, the Potency result was “inactive”.

With `CN=c1scc(-c2cccs2)n1/N=C/c1ccc(O)c(O)c1O`, the Potency result is “inactive”. Take `O=c1oc(-c2ccc(O)c(O)c2)cc2cc(O)cc(O)c12`: the Potency result was “inactive”. Regarding `CCn1c(=N)n(CCOc2ccc(OC)cc2)c2ccccc21`, the Potency result is “inactive”. Next, `Brc1c(CSc2nc3ccccc3s2)nc2ncccn12`: “inactive”. For the compound `O=C(NC(=S)Nc1cccc(O)c1)C1CCCCC1`, the Potency entry was “inactive”. `COc1cc(C(C)=O)ccc1Oc1ncnc2c1cnn2-c1ccc(F)cc1`: the Potency entry was “inactive”. Regarding `O=C(NCCCNC1CCCCC1)c1ccc(/C=N/O)nc1`, the Potency entry was “inactive”.

For the compound `Cc1nnc(SCC(=O)N2CCOCC2)c2ccccc12`, the Potency entry is “inactive”. Next, `Cc1ccc(C(=O)N2CC(=O)Nc3ccc(F)cc3C2c2ccc(F)cc2)cc1[N+](=O)[O-]` (stereo not given): “inactive”. Turning to `CN(c1ccc(C(=O)COC(=O)C2CC2)cc1)S(C)(=O)=O`, the Potency entry was “inactive”.

As for `CCOC(=O)c1c(NC(=O)C2COc3ccccc3O2)sc2c1CCN(Cc1ccccc1)C2` (stereo not given), the Potency result was “inactive”. In the case of `O=C(Cc1ccccc1)Nc1ccc(NC(=O)c2cccnc2)cc1`, the Potency entry was “inactive”. Regarding `Oc1[nH]c2ccccc2c1C=Nc1ccc2c(c1)OCCO2`, the Potency entry is “inactive”. Regarding `Cc1ccccc1Nc1nc(N)nc(COC(=O)c2ccco2)n1`, the Potency result was “inactive”.

For `CCCCNC(=S)N(Cc1c(C)noc1C)c1ccccc1`, the Potency entry is “inactive”.

(Values after PubChem BioAssay AID624331 (National Center for Advancing Translational Sciences (NCATS), 2012).)
